Compound activity as filed in PubChem.
CYP2C19 inh: human CYP2C19 inhibition; P33261; CYP2C19 Supersomes, luciferin-H EGE luminescence, 30 min; inhibition, % at 5 µM; 96,000 compounds, 21% hits;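 active = CYP2C19 inhibition above a set limit at 5 µM in the primary screen, cut at about 50% in these data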;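 note: plate controls were negative control wells for no effect and 2.5 mM tranylcypromine positive control for full effect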
CYP2C9 inhib: blocks human cytochrome P450 2C9. P11712. CYP2C9 Supersomes, luciferin-H conversion, luminescence. inhibition, % at 5 µM. 96,000 compounds, 20% hits;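 active = blocking of liver enzyme CYP2C9 beyond about 50% at 5 µM, limit read from the data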
Target sequence (P11712 whole entry, looked up): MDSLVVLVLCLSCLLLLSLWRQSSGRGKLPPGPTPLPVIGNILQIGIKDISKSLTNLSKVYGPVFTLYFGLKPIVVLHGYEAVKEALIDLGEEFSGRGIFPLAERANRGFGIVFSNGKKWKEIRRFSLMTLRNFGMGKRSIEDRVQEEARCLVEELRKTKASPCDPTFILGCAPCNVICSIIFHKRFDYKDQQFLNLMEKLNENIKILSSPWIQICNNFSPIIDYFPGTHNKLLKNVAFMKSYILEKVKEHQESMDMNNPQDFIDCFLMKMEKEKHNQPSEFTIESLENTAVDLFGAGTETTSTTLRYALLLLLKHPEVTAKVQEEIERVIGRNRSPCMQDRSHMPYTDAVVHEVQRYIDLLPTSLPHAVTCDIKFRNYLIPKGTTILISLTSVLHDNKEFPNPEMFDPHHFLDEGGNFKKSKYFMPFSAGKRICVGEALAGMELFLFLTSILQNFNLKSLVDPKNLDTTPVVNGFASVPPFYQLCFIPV
CYP2C9 activ: increases human cytochrome P450 2C9 activity. P11712. recombinant CYP2C9, luciferin-H conversion, luminescence; hits give high values; factor 1 = untreated enzyme, 0 = blocked. activation factor at 5 µM. 96,000 compounds, 1.4% hits;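 active = activation factor of 2 or more for CYP2C9 at a 5 µM dose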;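 note: 0 = sulfaphenazole-blocked wells and 1 = vehicle-only wells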
Measles CPE: protection of cells from measles virus; protection (pct of control), % at 4 µM; 140,000 compounds, 1.5% hits; Measles virus-infected cells, CPE protection, absorbance; in the data active = protection mostly above about 24%, no sharp cut-off; inactive = mostly below about 26%
CYP2C19 activ: activators of human cytochrome P450 2C19; recombinant CYP2C19, luciferin-H EGE luminescence; hits give high values; 0 = fully inhibited enzyme, 1 = untreated enzyme; 96,000 tested, under 10 active; activation factor at 5 µM; P33261;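 active = activation factor of at least 2 at 5 µM in the primary screen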;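 note: 0 = wells with 2.5 mM tranylcypromine and 1 = vehicle-only wells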
Starred values were filed as active, the others as inactive; nt = not tested or not shown. Only some compounds are listed: those with a hit (about 22% of all), similar ones and a draw of the others.

SMILES | CYP2C19 inh | CYP2C9 inhib | CYP2C9 activ | Measles CPE | CYP2C19 activ
O=C(Cn1c(=O)c2c(ncn2Cc2ccccc2)n(Cc2ccccc2)c1=O)N1CCCC1 | 67* | 49 | 0.5 | 17 | 0.3
CC(C)N(Cc1nc(-c2ccccc2)no1)C(=O)CSc1ccccc1 | 92* | 79* | 0.2 | 9 | 0.1
CCCCn1c(SCC(=O)NCc2ccco2)nc2ccccc2c1=O | 65* | 52* | 0.5 | 7 | 0.4
CCCc1cc(C(N)=O)c(NC(=O)c2ccoc2C)s1 | 67* | 88* | 0.1 | 20 | 0.3
COc1ccc(CN(CCCN2CCOCC2)C(=O)Nc2ccccc2)cc1OC | 25 | 57* | 0.4 | 16 | 0.8
Cc1ccc(-c2ccc(S(=O)(=O)N3CCN(C)CC3)cc2)cc1 | 16 | 52* | 0.5 | 9 | 0.8
CCN(CC)S(=O)(=O)c1ccc(S(=O)(=O)N(CC(=O)Nc2ccccc2)Cc2ccco2)cc1 | nt | nt | nt | 9 | nt
Nc1oc2ccc(F)cc2c(=O)c1C=O | nt | nt | nt | 8 | nt
COc1ccc(S(=O)(=O)N(C)CC(=O)Nc2ccc3c(c2)OCO3)cc1 | 61* | 54* | 0.5 | 5 | 0.4
COc1cc(/C=N/NC(=O)COc2cccc(F)c2)ccc1OS(=O)(=O)c1ccc(C)cc1 | nt | nt | nt | 7 | nt
Brc1ccc2c(c1)OCCOCCOc1cc(Br)ccc1OCCOCCOCCO2 | 88* | 85* | 0.2 | 1 | 0.1
COc1ccc(-c2[nH]c(-c3cccc(OC)c3)nc2SCC(=O)NCc2ccco2)cc1 | 94* | 84* | 0.2 | 14 | 0.1
CC(=O)NCCn1c(SCC(=O)NCCC(C)C)nc2ccccc2c1=O | 69* | 11 | 0.9 | 60* | 0.3
COC(=O)c1ccc2c(=O)[nH]c(CN3c4ccccc4CC3C)nc2c1 (configuration not stated) | 22 | 82* | 0.2 | 6 | 0.8
Nc1ccc(SC(F)(F)F)cc1C(=O)c1ccccc1 | 32 | 33 | 0.7 | 3 | 0.7
CCN(CCCNC(=O)CC(C(=O)N1CCc2ccccc21)n1ccnc1)c1cccc(C)c1 (configuration not stated) | 94* | 18 | 0.8 | 7 | 0.1
O=C(Cn1ncc2c1-c1ccccc1OC2)Nc1ccc(S(=O)(=O)N2CCCCC2)cc1 | 17 | 68* | 0.3 | 5 | 0.8
COCCCNC(=O)Cn1cc2c(n1)CCC(C)C2 (configuration not stated) | -3 | -23 | 1.2 | 8 | 1
Cc1noc2ncnc(Oc3ccccc3)c12 | 76* | 49 | 0.5 | 12 | 0.2
CCCOc1ccc(/C=N/NC(=O)C(C)Sc2ccccn2)cc1OCC (configuration not stated) | nt | nt | nt | 15 | nt
CC(C)CCn1c(SCCN2CCOCC2)nc2c1c(=O)[nH]c(=O)n2C | 18 | 85* | 0.1 | 1 | 0.8
CCC(C)NC(=O)CNC(=O)Cn1c(C)cc2ccccc2c1=O (configuration not stated) | 11 | -24 | 1.2 | 10 | 0.9
Cc1nn(-c2ncc(C(F)(F)F)cc2Cl)c(=O)n1-c1ccccc1Cl | 5 | -14 | 1.1 | 15 | 0.9
CCOC(=O)c1sc(NC(=O)CN(CC)CC)c(C(=O)OCC)c1C | 20 | 76* | 0.2 | 7 | 0.8
O=C(O)c1c(Cl)c(Cl)c(Cl)c(Cl)c1C(=O)N1CCOCC1 | 8 | 19 | 0.8 | 11 | 0.9
SMILES | CYP2C19 inh | CYP2C9 inhib | CYP2C9 activ | Measles CPE | CYP2C19 activ
O=C(Cn1nc(C(F)F)cc1C(F)F)N/N=C/c1ccc2c(c1)OCO2 | 10 | 2 | 1 | 1 | 0.9
CN(C)CC1CCCCC1OC(=O)c1ccc(Cl)cc1 (configuration not stated) | nt | nt | nt | 22 | nt
CN(C)CCCC(C)(O)C(Cc1ccccc1)c1ccccc1 (configuration not stated) | nt | nt | nt | 4 | nt
CC12CCC(=O)N1C(C(=O)OCC(=O)Nc1cc(S(=O)(=O)N3CCCCC3)ccc1Cl)CS2 (configuration not stated) | nt | nt | nt | 7 | nt
C[n+]1ccn(CC(=O)c2ccc(Br)cc2)c1 | nt | nt | nt | 6 | nt
Cc1cccc(NC(=S)NC2CC3CCCC(C2)N3CC(C)C)c1 (configuration not stated) | nt | nt | nt | 4 | nt
Cc1ccc(S(=O)(=O)Nc2ccccc2F)cc1C(=O)NCCCN1CCCC1=O | -7 | 4 | 1 | 5 | 1.1
CNc1ccccc1C(C)(C)c1cc(-c2ccco2)n[nH]1 | 54* | 25 | 0.7 | 7 | 0.5
CC(=O)Nc1ccc(S(=O)(=O)NNC(=O)CCC(=O)Nc2cc(C)ccc2C)cc1 | nt | nt | nt | 36 | nt
